Data published in PubChem BioAssay AID1117361 (Southern Research Institute, 2015).
About 900 (25%) of roughly 3,600 compounds were called active. The rule behind the calls is not given here. These entries were drawn from the full list. Measured potencies and affinities stand elsewhere.

target: Protein Tat (Human immunodeficiency virus type 1 group M subtype B (isolate HXB2)) (UniProt P04608); experiment: inhibitors of Tat binding to TAR RNA, dose response, counter-screen for Vif-APOBEC3G degradation inhibitor project, biochemical, fluorescence polarization, FAM-labeled TAR RNA (AID 1117361); details: outcome: dose series up to 100 µM unless noted; series mostly up to 100 µM

| SMILES | outcome |
| --- | --- |
| O=C(Cn1nnc(-c2ccccc2-n2cnnn2)n1)c1ccccc1 | inactive |
| O=C(CN1C(=O)/C(=C\c2cccs2)SC1=S)Nc1cccc(C(=O)O)c1 | inactive |
| C=CCOc1ccc(/C=C2\SC(=S)N(CCC(=O)O)C2=O)cc1 | inactive |
| CC(=O)O/N=C/c1c(N2CCOCC2)n(C)c2ccccc12 | inactive |
| CCS(=O)(=O)Nc1ccc(C(=O)CC2(O)C(=O)Nc3ccccc32)cc1 (centres undefined) | inactive |
| CCOC(=O)C1CCCN(C(=O)c2ccc(CS(=O)(=O)c3ccc(Br)cc3)o2)C1 (centres undefined) | inactive |
| COc1ccc(S(=O)(=O)Cc2ccc(C(=O)NC(C)C)o2)cc1 | inactive |
| CCOC(=O)CSc1nnc(CNC(=O)c2cccs2)n1CCc1ccccc1 | inactive |
| COc1ccccc1N(CC(O)CN1C(=O)NC(C)(C)C1=O)S(=O)(=O)c1ccc(C)cc1 (centres undefined) | inactive |
| Cc1ccc(SCC2=NNC(=O)C2)cc1 | inactive |
| Cc1nn(Cc2ccccc2)c(C)c1/C=N/NC(=O)c1ccccc1O | inactive |
| CN(C)/C=N/NC(=O)c1ccccc1Cl | inactive |
| Cc1nc2ccc(S(=O)(=O)N(C)CC(=O)N3CCc4ccccc43)cc2s1 | inactive |
| COC(=O)[C@@]1(Cc2ccc(OC)cc2)[C@H]2c3cc(C(=O)N(C)C)n(C[C@H](O)CO)c3C[C@H]2CN1C(=O)c1ccccc1 | inactive |
| CCOC(=O)c1sc2ncnc(N3CCN(C(=O)OCC)CC3)c2c1C | inactive |
| COc1ccc(-c2nc(CS(=O)CC(=O)NCc3ccco3)c(C)o2)cc1 (centres undefined) | inactive |
| CCCCC(O)(CCCC)C(=O)N/N=C(\C)c1ccc(Cl)cc1 | inactive |
| Cc1ccc2nc(SCC(=O)N(CC(C)C)c3c(N)n(CC(C)C)c(=O)[nH]c3=O)[nH]c2c1 | inactive |
| COc1ccc(NC(=O)C2CCCN(S(=O)(=O)c3cccnc3)C2)cc1 (centres undefined) | inactive |
| O=c1[nH]c2ccccc2c(O)c1-[n+]1ccccc1 | inactive |
| COC(=O)C(NC(=O)C(NC(=O)c1ccccc1)C(C)C)C(C)C (centres undefined) | inactive |
| CCC(C)[C@H](NC(=O)Nc1ccccc1F)C(=O)OC (some centres undefined) | inactive |

| SMILES | outcome |
| --- | --- |
| CCOC(=O)c1ccccc1NC(=O)CSc1nccn1C | inactive |
| O=[N+]([O-])c1ccc(N2CCN(c3ccc(Cl)nn3)CC2)c(Cl)c1 | inactive |
| CCc1ccc(C(=O)Nc2cccnc2Oc2ccc(Cl)cc2)cc1 | inactive |
| CC1=CC(C)(C)Nc2ccc(OC(=O)c3cccnc3)cc21 | inactive |
| Cc1cc(C)cc(OCC(=O)NNC(=O)CN2C(=O)c3ccccc3C2=O)c1 | inactive |
| O=C(Nc1ccccc1[N+](=O)[O-])C1C(c2ccccc2)=C1c1ccccc1 | inactive |
| Cc1ccc(C(=O)NNS(=O)(=O)c2ccccc2[N+](=O)[O-])cc1 | inactive |
| O=C(NN=C1CCCCCC1)c1cccnc1 | inactive |
| O=C(COc1cccc2cccnc12)N1CCc2ccccc2C1 | inactive |
| Cc1cc(C)n(CC(=O)NNC(=O)c2ccc(NC(=O)CC#N)cc2)n1 | inactive |
| CN(CCOCCOc1ccc2ccccc2c1)Cc1ccccc1 | inactive |
| Cc1c(C(=O)Nc2ccncc2)oc2c1C(=O)CC(C)(C)C2 | inactive |
| CC(C(=O)Nc1ccc(F)c(F)c1F)N1CCCCCC1 (centres undefined) | inactive |
| CCOC(=O)/C(C#N)=C/c1c(OCC)n(CC)c2ccccc12 | inactive |
| COC1=CC(=O)c2c(ccc3ncnc(N)c23)C1=O | inactive |
| CC(C)n1c(CCC(=O)O)ccc1-c1ccccc1 | inactive |
| CCOC(=O)c1cc(-c2ccccc2)n(CC(=O)O)c1C | inactive |
| Cc1c(CN2CCC(CO)(Cc3cccc(C(F)(F)F)c3)CC2)c2ccccc2n1C | inactive |
| CCOc1ccc(-n2cnnn2)cc1S(=O)(=O)NCCc1ccc(OC)c(OC)c1 | inactive |
| O=C(CSc1nccc(=O)[nH]1)Nc1ccc2c(c1)OCCO2 | inactive |
| Cc1nc(NC(=O)CN2CCOCC2)sc1-c1ccccc1 | inactive |
| C=CCn1c(N2CCCCCC2)nc2c1c(=O)[nH]c(=O)n2C | inactive |

| SMILES | outcome |
| --- | --- |
| Cc1ccc2[nH]c(=O)c(C3C(C#N)=C(N)Oc4c3ccc3cccnc43)cc2c1 (centres undefined) | inactive |
| CC(=O)OC(C)C1C2=C(C(=O)CC1(C)O)C(=O)c1c(ccc(-c3ccc4c(c3O)C(=O)C3=C(C4=O)C(C(C)OC(C)=O)C(C)(O)CC3=O)c1O)C2=O (centres undefined) | inactive |
| CCNC(=O)C1CC(=O)N(Cc2ccc(F)cc2)C(=Nc2ccc(OC)cc2)S1 (centres undefined) | inactive |
| N#C/C(C(=O)N1CCOCC1)=C1/SC(Cc2ccccc2)C(=O)N1c1ccccc1 (centres undefined) | inactive |
| CCc1ccc(N/C(SCc2cccc(F)c2)=C(/C#N)C(=O)NCc2ccco2)cc1 | inactive |
| CCOc1ccc2[nH]c(=O)c(CN(Cc3nnnn3Cc3ccco3)C3CCCCC3)cc2c1 | inactive |
| Cc1ccc2nsnc2c1S(=O)(=O)N(Cc1ccco1)Cc1cc2cccc(C)c2[nH]c1=O | inactive |
| CCN(Cc1ccccc1)Cc1nnnn1Cc1ccccc1 | inactive |
| Cc1ccc2[nH]c(=O)c(CN(Cc3cccs3)Cc3nnnn3Cc3ccccc3)cc2c1 | inactive |
| Cc1ccc(-n2ncc(C#N)c2/N=C/N2CCCCCC2)cc1 | inactive |
| O=C1OCCC1Sc1nc2ccccc2n1Cc1ccccc1 (centres undefined) | inactive |
| CCOC(=O)c1ccc(NS(=O)(=O)c2ccc3oc(=O)[nH]c3c2)cc1 | inactive |
| Cn1c(=O)oc2cc(S(=O)(=O)Nc3cccc(C(=O)O)c3)ccc21 | inactive |
| COC(=O)c1sc(NC(=O)c2ccc(Cn3cc(Cl)cn3)o2)c(C#N)c1C | inactive |
| CCOc1ccc(/C=C2\SC(=S)N(CCC(=O)O)C2=O)cc1 | inactive |
| Cc1ccc(OCCSc2nnc(-c3ccncc3)n2C)cc1 | inactive |
| CC(Oc1cccc2cccnc12)C(=O)N/N=C/c1ccc2c(c1)OCO2 (centres undefined) | inactive |
| COc1cc(NC(=O)c2noc3c2CCC3)c(OC)cc1Cl | inactive |
| O=C(c1cccs1)N1CCN(C/C=C/c2ccccc2)CC1 | inactive |
| c1ccc2c(c1)NCC1CCCN21 (centres undefined) | inactive |
| COc1ccccc1NC(=O)c1oc2ccc(C)cc2c1C | inactive |
| Cc1nnc(-c2cnn(-c3ccccc3)c2N)n1Cc1cccc(C(F)(F)F)c1 | inactive |

| SMILES | outcome |
| --- | --- |
| CCNC(=S)Nc1cccc(S(=O)(=O)NC2=NCCC2)c1 | inactive |
| O=[N+]([O-])c1ccc(Cl)c(S(=O)(=O)Nc2cccc(S(=O)(=O)NC3=NCCC3)c2)c1 | inactive |
| CC(C)Oc1ccc(-c2cc(C(=O)NCCN3CCOCC3)c3ccccc3n2)cc1 | inactive |
| CCOC(=O)N1CCC(NC(=O)c2cc3c(C)nc4ccccc4c3o2)CC1 | inactive |
| O=C(NCC1CCCO1)c1cc2ccccc2oc1=O (centres undefined) | inactive |
| O=C(Nc1ccccc1C(=O)NCC1CCCO1)c1ccccc1 (centres undefined) | inactive |
| CCOC(=O)N1CCC(NC(=O)c2cc(C(=O)NCc3cccc(Cl)c3)ccc2CO)CC1 | inactive |
| Cc1ccc2cccc(S(=O)(=O)N3CCN(c4ccccc4F)CC3)c2n1 | inactive |
| S=C(N/N=C/c1cccs1)NC1CC2CCC1C2 (centres undefined) | inactive |
| CC1=C(C(=O)OC(C)C)C(c2ccc(Br)s2)NC(=O)N1C (centres undefined) | inactive |
| COC(=O)Nc1ccc(C)c2nsnc12 | inactive |
| COc1ccccc1Cn1c(-c2ccccc2OC)nc2ccccc21 | inactive |
| CCOc1ccc2nc(SCC(=O)c3cccs3)sc2c1 | inactive |
| O=C(Nc1cnn(Cc2ccc(Cl)c(Cl)c2)c1)c1nc2ncccn2n1 | inactive |
| CCOC(=O)C1CCN(S(=O)(=O)c2cccc(-c3cn4cccnc4n3)c2)CC1 | inactive |
| CCN(CC)S(=O)(=O)c1ccc(/C=C/C(=O)Nc2ccc(N3CCOCC3)cc2)cc1 | inactive |
| CC(Sc1nnc(C2CC2)n1C)C(=O)Nc1ccc(N2CCOCC2)cc1 (centres undefined) | inactive |
| O=C1CC(N2CCOCC2)C(=O)N1c1ccc(Cl)cc1 (centres undefined) | inactive |
| Cn1c(-c2ccccc2)cnc1SCC(N)=O | inactive |
| COc1nc(N(c2ccccc2)c2ccccc2)nc(-n2ccnc2)n1 | inactive |
| C(=N\n1cnnc1)/c1ccc2ncccc2c1 | inactive |
| CC(C)OC(=O)CSc1nnc(-c2ccccn2)n1-c1ccccc1 | inactive |

| SMILES | outcome |
| --- | --- |
| C/C(CC1CC2=C(CC1(C)C)C(C)(C)CCC2)=N\NC(N)=S (centres undefined) | inactive |
| Cc1nc(NC(=O)COC(=O)CCS(=O)(=O)c2ccccc2Cl)c(Cl)cc1Cl | inactive |
| Cc1ccc(NC(=S)NNc2ncc(C(F)(F)F)cc2Cl)cc1 | inactive |
| O=c1c2cnn(-c3ccccc3Cl)c2ncn1Cc1cccnc1 | inactive |
| CC1=CC(C)C2C(=O)N(CCCN(C)C)C(=O)C2C1 (centres undefined) | inactive |
| COc1ccc(Nc2nc(N)nc(CSC(=S)N3CCN(c4ccccc4)CC3)n2)cc1 | inactive |
| Cc1nc(C)c(C(=O)OCC(=O)Nc2ccc(C)c(C)c2)s1 | inactive |
| O=C(N/N=C/C1CC=CCC1)c1ccccc1O (centres undefined) | inactive |
| CCc1cccc(CC)c1-n1c(SCC(=O)N2CCCc3ccccc32)nc(O)cc1=O | inactive |
| O=C(Cn1cc2c(n1)CCCC2)N1CCCc2ccccc21 | inactive |
| Cc1onc(-c2ccccc2)c1C(=O)N1CCCc2ccccc21 | inactive |
| O=C(Cn1ncc2c(=O)oc3ccccc3c21)N1CCCc2ccccc21 | inactive |
| Cc1nnc(SCC(=O)NCc2cccs2)[nH]c1=O | inactive |
| COc1ccc(C(CNCC(=O)Nc2ccccc2F)N(C)C)cc1 (centres undefined) | inactive |
| O=[N+]([O-])/C(C(Cl)=C(Cl)Cl)=C(/NC1CC1)Sc1ccccc1 | inactive |
| O=C1CCCN1c1ccc(S(=O)(=O)N2CCC(c3ccccc3)CC2)cc1 | inactive |
| N#C/C(=C/c1cc(Br)cs1)C(=O)NCC1CCCO1 (centres undefined) | inactive |
| Cc1ccc(Cl)cc1N1CCN(C(=O)Cc2cn(C)c3ccccc23)CC1 | inactive |
| O=C(COc1ccc(Cl)cc1)N1CCN(S(=O)(=O)c2ccc(Cl)cc2)CC1 | inactive |
| CC(C)Cn1nc(NC(=O)C(C)(C)C)c2cc3ccccc3nc21 | inactive |
| Cc1ccc(C(=O)NNS(=O)(=O)c2ccc(F)cc2)cc1 | inactive |
